# hNpr1 antagonist: Natriuretic polypeptide receptor (hNpr1) antagonism - Primary qHTS; HEK293 hNpr1 GloSensor cGMP, ANP-stimulated luminescence; Potency, µM (top dose mostly 46.3 µM), hits mostly inhibitors; hit rate 1.6% among 76,000; AID 1347048, 2019; calls by dose curve; further: nearly all actives have a fitted effect of over 60% in size
#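 HEK293 cells stably expressing human Npr1 and cGMP GloSensor pGS-40F, loaded 2 h with 2% GloSensor reagent, given compound 30 min at room temperature. Luminescence read before and 20 min after 0.1 nM hNppA.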
# HEK cytotox: Cytotoxic Profiling in HEK 293 Cell Line of Diverse Libraries Using Quantitative High-Throughput Screening. HEK 293 viability, ATP luminescence (CellTiter-Glo), 48-72 h. Potency, µM (highest dose often 115 µM), hits mostly inhibitors. hit rate 6.6% among 94,000. AID 1345083, 2018; further: nearly all actives have a fitted effect of over 60% in size
#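 HEK 293 seeded at 250 cells/well receive compound via pintool. After 48 or 72 hr at 37 degree Celsius, 5% CO2 and 95% humidity, CellTiter-Glo is dispensed and luminescence read following 10 min at room temperature.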
# GPT2 inh: Primary qHTS assay for inhibitors of Glutamate pyruvate transaminase 2 (GPT2). hit rate 0.25% among 100,000. Potency, µM (highest dose often 57.7 µM), hits mostly inhibitors. Alanine aminotransferase 2 (Homo sapiens), Q8TD30. Recombinant GPT2, coupled pyruvate oxidase/HRP Amplex Red fluorescence. AID 1671188, 2021; further: nearly all actives have a fitted effect of over 60% in size
#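 Inhibition is scored from Amplex Red fluorescence generated when pyruvate oxidase and HRP act on pyruvate released by GPT2. Reactions contain 10ng/uL enzyme, 250uM a-KG and 2mM L-alanine and run 30 min at room temperature.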
# Luciferase inh: Firefly luciferase inhibition profiling of diverse chemical library using quantitative high-throughput screening; Luciferin 4-monooxygenase (Photinus pyralis), P08659; Potency, µM (top dose mostly 115 µM), most hits filed as inhibitors; AID 1347043, 2019; hit rate 2.5% among 76,000; purified P. pyralis luciferase, luminescence, biochemical; further: nearly all actives have a fitted effect of over 65% in size
# Target sequence (P08659 whole entry, looked up): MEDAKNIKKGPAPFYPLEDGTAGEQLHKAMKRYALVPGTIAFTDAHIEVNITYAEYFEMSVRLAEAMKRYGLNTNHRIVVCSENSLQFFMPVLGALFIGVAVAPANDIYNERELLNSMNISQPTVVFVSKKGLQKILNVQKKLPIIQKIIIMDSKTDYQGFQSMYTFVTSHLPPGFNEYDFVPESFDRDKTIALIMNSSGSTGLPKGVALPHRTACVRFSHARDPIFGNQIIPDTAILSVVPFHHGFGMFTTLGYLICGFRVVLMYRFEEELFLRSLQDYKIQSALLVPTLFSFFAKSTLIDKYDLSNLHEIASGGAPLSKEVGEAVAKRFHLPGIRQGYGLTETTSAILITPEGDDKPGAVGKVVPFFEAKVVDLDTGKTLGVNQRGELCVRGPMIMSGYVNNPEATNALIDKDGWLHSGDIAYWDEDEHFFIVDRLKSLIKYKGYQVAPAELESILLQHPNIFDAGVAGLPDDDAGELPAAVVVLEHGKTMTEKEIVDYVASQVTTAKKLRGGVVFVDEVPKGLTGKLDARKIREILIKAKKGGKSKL
#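 Cell-free enzyme assay, 10nM P. pyralis luciferase, luciferin and ATP each at 10uM. Inhibition profiled over a 6-point titration, read as luminescence.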
# 3T3 cytotox: Cytotoxic Profiling in NIH 3T3 Cell Line of Diverse Libraries Using Quantitative High-Throughput Screening; Potency, µM (titrated, usually from 96.7 µM), most hits filed as inhibitors; NIH 3T3 viability, CellTiter-Glo ATP luminescence, 48-72 h; hit rate 4.3% among 94,000; AID 1345082, 2018; further: nearly all actives have a fitted effect of over 55% in size
#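 First NIH 3T3 cells are plated at 400 cells/well; next compound is pinned in; then plates incubate 48 or 72 hr at 37 °C; finally CellTiter-Glo is added and luminescence read after 10 min.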
# Numbers stand for hits; 0 = inactive; ? = inconclusive; - = not tested or not shown. An excerpt weighted towards active compounds, which were near 10% of everything screened. Unless noted, the call rests on the fitted dose curve; in most records, active means well fitted curve in the direction sought with a large enough effect; inconclusive means small, poorly fitted or top-dose-only effect, or another doubt; inactive means no such curve, though single readings can be large; an effect the other way counts as inactive or inconclusive.
SMILES,hNpr1 antagonist,HEK cytotox,GPT2 inh,Luciferase inh,3T3 cytotox
COc1cccc(C(O)c2nc(C(=O)Nc3ccc4c(c3)NC(=O)CO4)c(C)o2)c1 (centres undefined),0,89.1µM,0,63.1µM,?
COCCNC(=O)C[C@@H]1C[C@H]2O[C@H](CNC(=O)Nc3ccc(F)cc3)[C@@H](O)[C@H]2O1,0,0,0,0,0
COc1cccc(-c2ccc(C(=O)N3CCC(N[S+](=O)([O-])c4ccccc4)CC3)cc2)c1,-,20µM,0,-,?
COCC(=O)NC1CCCN(Cc2ccc(-c3cccc(OC)c3)cc2)C1 (centres undefined),-,?,0,-,?
Cc1nc2c(c(-c3ccc(Cl)cc3)n1)CN([S+](=O)([O-])c1ccsc1)CC2,0,0,0,0,22µM
CN1C[C@@H](NS(=O)(=O)c2ccc(Cl)cc2)C[C@H]1c1nc(-c2ccc(F)cc2)no1,0,?,0,40µM,?
COc1cccc(-c2cc3c(ccn3Cc3cccnc3)c(C3=CCOCC3)n2)c1OC,0,100µM,?,0,71µM
CN1CCC2(C1)CN(CC1CC1)c1ccc(C(=O)NCc3cccs3)cc12 (centres undefined),0,100µM,0,0,?
O=C(c1cscn1)N1CCC2(CCCN(CCC3CCCCC3)C2=O)C1 (centres undefined),0,?,0,?,?
O=C1CC2(CCN(C(=O)C3CCCN([S+](=O)([O-])c4cccs4)C3)CC2)Oc2ccccc2N1 (centres undefined),-,?,0,-,0
O=C(C1CC1)N1CCCN(CCc2ccccc2)c2ccccc21,0,?,0,0,32µM
CCC(C)NC(=O)N1CC(Oc2ccccc2-c2nc(-c3ccccc3)no2)C1 (centres undefined),0,?,0,?,35µM
Cc1noc2c(NC3CCN(C)CC3)cc(-c3cccnc3)nc12,0,?,0,0,?
O=C(NCc1cccs1)C1CCCN(c2nccc(Nc3ccccc3F)n2)C1 (centres undefined),-,?,0,-,?
Cc1ccc(-c2cccc(CN3CCCC(NC(=O)Cc4ccccc4)C3)c2)cc1Cl (centres undefined),-,0,0,-,0
Cc1ccc(C(=O)N2CCC(Cc3nc(-c4cnccn4)no3)CC2)cc1,0,?,0,0,?
CO/S(=N\S(=O)(=O)c1ccc(Cl)cc1)c1ccc([N+](=O)[O-])cc1 (centres undefined),-,-,0,-,-
OC[C@@H]1CNC[C@H]1C1CCN(Cc2ccc(OC(F)(F)F)cc2)CC1,0,40µM,0,0,?
CCOC(=O)C1CCN(C(=O)CC(c2ccc(OC)c(OC)c2)c2c[nH]c3c(CC)cccc23)CC1 (centres undefined),0,79µM,0,0,?
Oc1ccccc1CN1C[C@H](O)C[C@H]1c1nc(-c2ccccc2)no1,0,?,0,0,?
COCC(=O)NCCNC(=O)c1cccc(-c2cc(F)ccc2OC)c1,-,0,0,-,0
CC1(COc2cccnc2)COc2ccc(C(=O)Nc3ccc4[nH]ccc4c3)cc2N1 (centres undefined),0,?,0,40µM,89µM
CC1=C(C(=O)Nc2ccccc2)C(c2cccc(C)c2)N2C(CC(=O)NC(C)C)=CSC2=N1 (centres undefined),?,?,0,0,?
COc1ccc(CN2CCC3(CC2)OC(=O)N(Cc2ccccc2C#N)C3(C)c2ccccc2)cc1O (centres undefined),0,45µM,0,0,?
C=CCOC(=O)C1=C(C)N=C2SC=C(CC(=O)N3CCCC3)N2C1c1cccc(OC)c1OC (centres undefined),0,0,0,0,0
SMILES,hNpr1 antagonist,HEK cytotox,GPT2 inh,Luciferase inh,3T3 cytotox
Cc1nnc(-c2cc(C(=O)NC3CCOCC3)ccn2)n1CCc1ccccc1,0,0,0,0,89µM
CC1(c2ccccc2)N(Cc2ccccc2)C(=O)OC12CCN(C(=O)c1ccc(F)cc1)CC2 (centres undefined),0,?,0,0,?
O=c1n(-c2ccc(F)cc2F)nc2n1CCN(Cc1ccc(F)cc1)C2,0,50µM,0,0,?
O=c1cc(-c2ccncc2)oc2c(-c3cccc4[nH]ccc34)nccc12,0,25.1µM,0,0,?
O=C(NCC1CCCCC1)C1CCc2nc(N3CCN(C(=O)C4CCC4)CC3)sc2C1 (centres undefined),0,0,0,0,0
CSc1ccc(-c2cccc(C(=O)NCC(=O)NCc3cccc(F)c3)c2)cc1,-,?,0,-,?
Cc1ccc(C2Cn3cnc(C(=O)N4CCC(C(=O)NCc5ccc(F)cc5)CC4)c3CO2)cc1 (centres undefined),0,0,0,35µM,0
COc1cccc(NC(=O)N[C@H]2CCN(C(=O)C=C(C)C)[C@@H]2C(=O)N[C@H](Cc2ccccc2)C(N)=O)c1,0,0,0,0,0
CC(=O)N1CCN(Cc2ccccc2-c2ccc(C)c(Cl)c2)CC1,-,?,0,-,?
COc1ccccc1-c1ccc(CN2CCC(NC(=O)c3cccc(Cl)c3)C2)cc1 (centres undefined),-,20µM,-,-,22µM
COc1ccc(C(=O)N2CCOCC3(CN(Cc4cccc(C#N)c4)C3)C2)cc1OC,0,?,0,0,79µM
CC(=O)N[C@@H]1C=C[C@@H](c2c(C)nn(-c3ccc(C)c(Cl)c3)c2C)C1,?,?,0,?,79µM
CN(C)c1cccc(Oc2nnnn2[C@H]2CO[C@H]3[C@@H]2OC[C@@H]3NC(=O)NCc2ccccc2)c1,0,0,0,0,0
CC(C)N1CC[C@@H]2[C@H]1C(=O)NC[C@H](CCC(=O)NCc1ccc(F)cc1)N2C,0,0,?,0,0
Cc1ccc(C)c(C(=O)N2CCCN(C)c3ccccc32)c1,0,?,0,0,?
Cc1ccc2nc(C3CCCN(Cc4cccc(-c5ccc(F)cc5F)c4)C3)[nH]c(=O)c2c1 (centres undefined),0,?,0,0,?
COc1cc2c(cc1OC)C(CNC(=O)c1ccc(C)cc1)N(C(=O)Nc1ccccc1F)CC2 (centres undefined),0,?,0,0,0
COCC(=O)N1CCCC(N2C(=O)c3c(c(C)nn3-c3ccccc3)C2C(C)C)C1 (centres undefined),-,?,-,-,0
CN(Cc1ccccc1)C(=O)c1ccc2c(c1)NC(C)(COc1ccccc1)CO2 (centres undefined),0,71µM,?,0,50µM
Cc1ccc(NC(=O)N2CCC(OC3CCN(S(C)(=O)=O)CC3)CC2)cc1Cl,?,?,0,0,?
COc1ccc(S(=O)(=O)Nc2ccc(C)n(CC(=O)N(C)Cc3ccco3)c2=O)cc1,0,32µM,0,0,0
O=C(CN1C(=O)NC2(CCS(=O)(=O)CC2)C1=O)Nc1ccc2c(c1)OCCO2,0,0,0,35µM,0
Cc1ccc2nc(NC(=O)C3CC(=O)N(c4n[nH]c5cccc(F)c45)C3)sc2c1 (centres undefined),0,25µM,0,0,32µM
CC(C)c1ccc(NC(=O)N[C@H]2CO[C@H]3[C@@H]2OC[C@H]3OC(=O)Nc2cccc(C(F)(F)F)c2)cc1,?,28µM,0,0,25µM
Cc1cc(-c2ccnc(-c3nnc(C)n3-c3ccccc3)c2)ccn1,0,45µM,0,0,25µM
C=CCOc1c(OC)ccc2c1CN(C1CCCC1)C(=O)CCN2CC(O)COc1ccccc1 (centres undefined),-,?,-,-,40µM

# Compound activity as filed in PubChem BioAssay.
